Records with an inconclusive call do not appear. This is one part of the list. The source made the active and inactive calls. The call rests on the fitted dose curve; in most records, active means well fitted curve in the direction sought with a large enough effect; inconclusive means small, poorly fitted or top-dose-only effect, or another doubt; inactive means no such curve, though single readings can be large; an effect the other way counts as inactive or inconclusive.
Legend:
[1] = biological target: Rap guanine nucleotide exchange factor 3 (Homo sapiens) (UniProt O95398); experiment: Confirmatory qHTS for antagonist of cAMP-regulated guanine nucleotide exchange factor 3 (EPAC1) (AID 1645880); details: EPAC1 Rap1B-BODIPY-GDP exchange, fluorescence; activity, negative = inhibition: at 115 µM (top of the series); further: nearly all actives have a fitted effect of over 55% in size; further: potency means the concentration at half of the fitted maximal effect;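 on activity, negative = inhibition: plate controls were DMSO only for no effect and full effect of the ATA control for full effect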
Sequence of Rap guanine nucleotide exchange factor 3 (Homo sapiens) (O95398 whole entry, looked up): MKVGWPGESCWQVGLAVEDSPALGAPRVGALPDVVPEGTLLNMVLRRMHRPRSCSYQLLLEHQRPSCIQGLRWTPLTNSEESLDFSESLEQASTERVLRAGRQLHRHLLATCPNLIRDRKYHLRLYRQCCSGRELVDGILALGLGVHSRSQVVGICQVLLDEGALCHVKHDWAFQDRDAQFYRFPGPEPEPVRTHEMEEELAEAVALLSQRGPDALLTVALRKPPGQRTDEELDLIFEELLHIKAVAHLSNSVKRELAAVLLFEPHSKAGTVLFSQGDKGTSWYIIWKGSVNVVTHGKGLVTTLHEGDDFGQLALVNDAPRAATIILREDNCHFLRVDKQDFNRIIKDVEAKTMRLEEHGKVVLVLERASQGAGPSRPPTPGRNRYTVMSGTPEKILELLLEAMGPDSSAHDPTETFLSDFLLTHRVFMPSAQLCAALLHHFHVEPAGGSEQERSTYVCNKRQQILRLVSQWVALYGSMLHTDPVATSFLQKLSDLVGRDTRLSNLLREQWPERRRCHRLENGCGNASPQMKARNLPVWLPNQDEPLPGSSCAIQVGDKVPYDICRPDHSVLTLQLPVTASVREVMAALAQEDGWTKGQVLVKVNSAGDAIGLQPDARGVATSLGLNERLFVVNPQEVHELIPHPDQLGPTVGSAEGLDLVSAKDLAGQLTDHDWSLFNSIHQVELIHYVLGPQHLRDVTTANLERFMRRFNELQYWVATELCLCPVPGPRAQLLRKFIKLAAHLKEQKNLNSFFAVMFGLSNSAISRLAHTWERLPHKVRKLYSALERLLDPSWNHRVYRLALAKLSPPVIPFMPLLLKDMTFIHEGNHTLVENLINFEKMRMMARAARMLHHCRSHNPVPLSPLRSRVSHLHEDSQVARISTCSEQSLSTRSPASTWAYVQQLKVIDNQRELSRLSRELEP
Procedure, shortened: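 Released BODIPY-GDP fluoresces less than Rap1-bound BODIPY-GDP; the signal is followed at 480/540 nm at 5-min intervals over 30 min, after 5 min at room temperature. Reactions contain 100 nM EPAC1, 250 nM RAP1B-BODIPY-GDP and 50 uM GDP; results are normalized to ATA and DMSO.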

[2] = biological target: Rap guanine nucleotide exchange factor 3 (Homo sapiens) (UniProt O95398); experiment: Confirmatory qHTS for agonist of cAMP-regulated guanine nucleotide exchange factor 3 (EPAC1) (AID 1645881);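 further: EPAC1 catalysed release of BODIPY-GDP from Rap1B seen as fluorescence loss; 100% = effect of cAMP agonist control; nearly all actives have a fitted effect of over 75% in size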
[3] = biological target: Rap guanine nucleotide exchange factor 4 (Homo sapiens) (UniProt Q8WZA2); experiment: Confirmatory qHTS for agonist of cAMP-regulated guanine nucleotide exchange factor 4 (EPAC2) (AID 1645884);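 further: nucleotide exchange releases bodipy-GDP from Rap1 and this lowers its fluorescence; on the % scale 0 is the no-effect control and ±100 the full control effect; nearly all actives have a fitted effect of over 65% in size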
Sequence of Rap guanine nucleotide exchange factor 4 (Homo sapiens) (Q8WZA2 whole entry, looked up): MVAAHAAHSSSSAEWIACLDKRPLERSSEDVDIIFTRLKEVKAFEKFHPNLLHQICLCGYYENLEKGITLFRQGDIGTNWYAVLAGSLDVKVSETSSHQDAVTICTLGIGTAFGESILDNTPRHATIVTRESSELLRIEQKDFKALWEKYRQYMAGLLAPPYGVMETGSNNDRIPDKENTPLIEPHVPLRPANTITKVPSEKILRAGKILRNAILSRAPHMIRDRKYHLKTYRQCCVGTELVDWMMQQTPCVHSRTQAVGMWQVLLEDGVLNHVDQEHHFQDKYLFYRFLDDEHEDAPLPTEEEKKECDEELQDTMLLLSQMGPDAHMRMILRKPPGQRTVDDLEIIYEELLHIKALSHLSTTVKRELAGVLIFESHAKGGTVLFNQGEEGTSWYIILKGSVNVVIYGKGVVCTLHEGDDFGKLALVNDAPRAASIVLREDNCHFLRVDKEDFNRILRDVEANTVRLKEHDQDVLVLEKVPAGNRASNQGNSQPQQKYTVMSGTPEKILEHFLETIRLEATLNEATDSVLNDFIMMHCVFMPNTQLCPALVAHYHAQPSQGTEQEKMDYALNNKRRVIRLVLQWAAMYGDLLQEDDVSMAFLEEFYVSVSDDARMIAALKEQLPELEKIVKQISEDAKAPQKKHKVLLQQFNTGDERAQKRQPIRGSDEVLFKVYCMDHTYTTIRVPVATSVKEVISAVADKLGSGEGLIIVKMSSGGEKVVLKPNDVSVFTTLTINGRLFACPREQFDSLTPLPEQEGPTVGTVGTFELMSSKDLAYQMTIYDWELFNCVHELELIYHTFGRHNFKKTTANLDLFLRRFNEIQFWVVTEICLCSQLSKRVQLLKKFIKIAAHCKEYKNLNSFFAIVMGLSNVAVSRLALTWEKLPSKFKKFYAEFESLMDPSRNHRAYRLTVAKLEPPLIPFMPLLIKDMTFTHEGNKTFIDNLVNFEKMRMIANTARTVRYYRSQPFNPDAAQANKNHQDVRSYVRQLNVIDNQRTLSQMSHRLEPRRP

[4] = biological target: Rap guanine nucleotide exchange factor 3 (Homo sapiens) (UniProt O95398); experiment: Counterscreen qHTS for agonist of cAMP-regulated guanine nucleotide exchange factor 3 (EPAC1) (AID 1645889); further: nearly all actives have a fitted effect of over 40% in size; further: potency means the concentration at half of the fitted maximal effect; on activation: % of control where 0% means no effect
Procedure, shortened: (§1)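 Measured: fluorescence of BODIPY-GDP bound to Rap1B, which falls as exchange proceeds. Conditions include 50 uM competing GDP, 5 and 30 min reads, and a later cAMP challenge for antagonist detection.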

[5] = biological target: Phosphoglycerate kinase, glycosomal (Trypanosoma brucei brucei) (UniProt P07378); experiment: qHTS for inhibitors of Phosphogylcerate Kinase: Hit Validation Screen (AID 686980); details: TbPGK coupled GAPDH assay, Kinase-Glo luminescence; further: potency means the concentration at half of the fitted maximal effect; nearly all actives have a fitted effect of over 65% in size
Sequence of Phosphoglycerate kinase, glycosomal (Trypanosoma brucei brucei) (P07378 whole entry, looked up): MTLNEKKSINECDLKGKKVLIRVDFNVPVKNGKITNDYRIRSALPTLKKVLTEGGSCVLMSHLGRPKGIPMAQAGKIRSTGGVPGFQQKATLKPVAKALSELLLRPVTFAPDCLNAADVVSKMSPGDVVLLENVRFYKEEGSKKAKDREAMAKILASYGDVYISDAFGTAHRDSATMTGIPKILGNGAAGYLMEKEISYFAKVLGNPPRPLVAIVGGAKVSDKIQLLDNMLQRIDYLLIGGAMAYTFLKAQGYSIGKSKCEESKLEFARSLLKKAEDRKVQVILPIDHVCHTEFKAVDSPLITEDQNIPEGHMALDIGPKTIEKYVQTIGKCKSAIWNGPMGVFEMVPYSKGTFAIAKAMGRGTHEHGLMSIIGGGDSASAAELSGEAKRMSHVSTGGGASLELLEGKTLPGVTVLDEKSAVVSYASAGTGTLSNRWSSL
Procedure, shortened: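 Recombinant glycosomal PGK reaction used 1,3-bisphosphoglycerate generated in-well by GAPDH (100nM final) in 100mM TEA pH 7.6, 5mM MgCl2, 0.01% Tween-20. After 60 minutes at room temperature, ATP was read by Kinase-Glo Plus luminescence end-point.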

[6] = biological target: DNA polymerase iota (Homo sapiens) (UniProt Q9UNA4); experiment: qHTS for Inhibitors of Polymerase Iota: Confirmatory Assay for Cherry-picked Compounds (AID 720496); details: Pol iota primer extension, TAMRA/BHQ fluorescence; further: potency means the concentration at half of the fitted maximal effect
Procedure, shortened: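 Kinetic fluorescence, 0 → 10 min, ex 525/em 598 nm. Pol iota 10 nM, 15 min RT preincubation with compound, then 50 nM (final) TAMRA/BHQ-2 primer-template substrate.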

[7] = biological target: Bifunctional 3'-5' exonuclease/ATP-dependent helicase WRN (Homo sapiens) (UniProt Q14191); experiment: qHTS for Inhibitors of WRN Helicase: Confirmatory Assay for Cherry-picked Compounds. (AID 720497); details: WRN helicase DNA unwinding, fluorescence kinetic; further: potency means the concentration at half of the fitted maximal effect; nearly all actives have a fitted effect of over 65% in size
Procedure, shortened: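 Compound and 20 nM WRN incubated 15 min, RT. Forked duplex (100 nM) plus ATP (2 mM) added. Fluorescence monitored kinetically and normalized to controls.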

[8] = biological target: DNA polymerase kappa (Homo sapiens) (UniProt Q9UBT6); experiment: qHTS for Inhibitors of Polymerase Kappa: Confirmatory Assay for Cherry-picked Compounds (AID 720501); details: purified Pol-kappa, fluorescent strand-displacement substrate; further: potency means the concentration at half of the fitted maximal effect
Sequence of DNA polymerase kappa (Homo sapiens) (Q9UBT6 whole entry, looked up): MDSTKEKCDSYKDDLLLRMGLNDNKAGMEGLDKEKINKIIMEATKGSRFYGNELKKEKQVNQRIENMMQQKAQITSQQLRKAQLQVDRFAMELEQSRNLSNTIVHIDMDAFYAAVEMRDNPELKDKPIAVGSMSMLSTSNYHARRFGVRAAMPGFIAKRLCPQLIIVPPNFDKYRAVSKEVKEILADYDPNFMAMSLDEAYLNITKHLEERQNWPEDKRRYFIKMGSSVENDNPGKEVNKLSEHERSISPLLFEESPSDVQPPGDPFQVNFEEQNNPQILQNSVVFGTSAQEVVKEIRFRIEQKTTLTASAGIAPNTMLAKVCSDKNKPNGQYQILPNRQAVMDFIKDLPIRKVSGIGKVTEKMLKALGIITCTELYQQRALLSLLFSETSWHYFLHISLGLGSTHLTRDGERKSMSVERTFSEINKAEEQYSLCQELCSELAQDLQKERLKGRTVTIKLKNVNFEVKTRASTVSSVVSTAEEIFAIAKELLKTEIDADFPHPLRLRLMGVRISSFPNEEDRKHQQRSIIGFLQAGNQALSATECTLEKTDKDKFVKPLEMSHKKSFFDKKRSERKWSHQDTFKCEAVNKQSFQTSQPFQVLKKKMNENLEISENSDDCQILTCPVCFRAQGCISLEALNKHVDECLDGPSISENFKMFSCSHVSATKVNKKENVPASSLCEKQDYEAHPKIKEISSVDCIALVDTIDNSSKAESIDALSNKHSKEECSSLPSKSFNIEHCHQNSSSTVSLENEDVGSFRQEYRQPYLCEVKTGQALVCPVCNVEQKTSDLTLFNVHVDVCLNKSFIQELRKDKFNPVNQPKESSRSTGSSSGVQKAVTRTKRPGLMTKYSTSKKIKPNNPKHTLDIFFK
Procedure, shortened: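 Human Pol-kappa, dispensed at 10 nM, was preincubated with compounds for 15 min at room temperature. Reactions were started with primer/template substrate (50 nM final) carrying a TAMRA reporter strand and BHQ-2-quenched template, and fluorescence (ex 525/em 598 nm) was read at 0 and 10 min.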

[9] = biological target: DNA polymerase eta (Homo sapiens) (UniProt Q9Y253); experiment: qHTS for Inhibitors of Polymerase Eta: Confirmatory Assay for Cherry-picked Compounds (AID 720502); details: Pol eta primer extension, TAMRA/BHQ fluorescence, 10 min; further: potency means the concentration at half of the fitted maximal effect
Procedure, shortened: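 Compounds are preincubated 15 min at room temperature with 10 nM human Pol eta, with buffer-only wells serving as negative control. Adding 50 nM final substrate starts the reaction, and TAMRA fluorescence is read over 10 min.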

[10] = biological target: RecQ-like DNA helicase BLM (Homo sapiens) (UniProt P54132); experiment: qHTS for Inhibitors of WRN Helicase: BLM Helicase Counterscreen for WRN Inhibitors (AID 720503); details: Recombinant BLM helicase DNA unwinding, red fluorescence; further: potency means the concentration at half of the fitted maximal effect; nearly all actives have a fitted effect of over 60% in size
Sequence of RecQ-like DNA helicase BLM (Homo sapiens) (P54132 whole entry, looked up): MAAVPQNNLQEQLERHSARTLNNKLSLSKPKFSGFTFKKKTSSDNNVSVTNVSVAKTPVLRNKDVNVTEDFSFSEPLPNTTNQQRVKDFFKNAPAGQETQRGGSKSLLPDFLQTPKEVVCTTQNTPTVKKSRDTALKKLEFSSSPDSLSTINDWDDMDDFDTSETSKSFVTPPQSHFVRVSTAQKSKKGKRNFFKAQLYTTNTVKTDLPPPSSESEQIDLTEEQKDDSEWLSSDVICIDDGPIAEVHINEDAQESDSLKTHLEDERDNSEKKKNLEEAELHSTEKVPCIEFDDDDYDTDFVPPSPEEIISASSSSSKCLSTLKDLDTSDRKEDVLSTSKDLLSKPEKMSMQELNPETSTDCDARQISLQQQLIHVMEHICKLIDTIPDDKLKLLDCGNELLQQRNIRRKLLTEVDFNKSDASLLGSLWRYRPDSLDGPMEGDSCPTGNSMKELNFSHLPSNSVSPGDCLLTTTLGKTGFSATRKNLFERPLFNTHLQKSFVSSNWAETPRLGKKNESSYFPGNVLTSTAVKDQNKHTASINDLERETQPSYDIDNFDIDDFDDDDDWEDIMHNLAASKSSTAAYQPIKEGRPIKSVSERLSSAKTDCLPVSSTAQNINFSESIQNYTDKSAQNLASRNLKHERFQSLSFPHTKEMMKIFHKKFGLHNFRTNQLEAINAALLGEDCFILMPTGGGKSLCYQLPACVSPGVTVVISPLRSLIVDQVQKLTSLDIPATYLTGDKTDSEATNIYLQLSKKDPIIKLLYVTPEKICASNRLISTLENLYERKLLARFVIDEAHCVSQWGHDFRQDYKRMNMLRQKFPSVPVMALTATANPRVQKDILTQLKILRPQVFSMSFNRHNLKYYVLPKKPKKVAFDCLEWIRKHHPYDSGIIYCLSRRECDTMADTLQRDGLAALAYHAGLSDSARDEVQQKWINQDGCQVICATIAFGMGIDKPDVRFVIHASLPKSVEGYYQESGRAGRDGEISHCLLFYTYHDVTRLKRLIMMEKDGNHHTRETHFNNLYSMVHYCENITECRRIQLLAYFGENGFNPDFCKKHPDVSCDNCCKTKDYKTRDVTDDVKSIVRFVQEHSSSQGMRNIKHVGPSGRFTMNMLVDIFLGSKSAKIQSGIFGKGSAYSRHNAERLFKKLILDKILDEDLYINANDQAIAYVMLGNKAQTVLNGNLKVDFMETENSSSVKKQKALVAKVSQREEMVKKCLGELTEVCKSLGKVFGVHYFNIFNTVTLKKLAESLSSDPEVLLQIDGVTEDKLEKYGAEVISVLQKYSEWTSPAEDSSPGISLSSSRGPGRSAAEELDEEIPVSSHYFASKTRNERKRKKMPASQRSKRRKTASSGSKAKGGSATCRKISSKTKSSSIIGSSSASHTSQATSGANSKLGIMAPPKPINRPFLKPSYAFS
Procedure, shortened: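 BLM (1 nM) was preincubated with compounds for 15 min at room temperature in Tris-HCl pH 8.0, 50 mM NaCl, 2 mM MgCl2 buffer. Unwinding started with 100 nM DNA and 2 mM ATP (final); red fluorescence was read twice, 15 min apart.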

[11] = biological target: Rap guanine nucleotide exchange factor 3 (Homo sapiens) (UniProt O95398); experiment: Counterscreen qHTS for antagonist of cAMP-regulated guanine nucleotide exchange factor 3 (EPAC1) (AID 1645888); further: % of control where 0% means no effect
Procedure, shortened: as §1

CCOC(=O)C1(Cc2ccccc2)C(=O)Nc2ccccc21 (stereo unspecified)
inactive: Potency [1] | Potency [2] | activation [3] 2.58% [at 17.1 µM, percent relative to cAMP agonist control] | activation [4] 32.7% [at 30.8 µM]

COc1ccc(/C=C2/C(=O)N(CC3CCCO3)C(=S)N2C)c(OC)c1 (stereo unspecified)
active: Potency [1] 84900 nM
inactive: Potency [2] | Potency [3] | Potency [4]

CN(C)c1ccc2nc3c(=O)[nH]c(=O)nc-3n(CC(O)C(O)C(O)CO)c2c1 (stereo unspecified)
active: Potency [4] 11200 nM
inactive: Potency [1] | Potency [2] | activation [3] -84.9% [at 17.1 µM, percent relative to cAMP agonist control]

Cc1cccc(Cn2c(C)nc3c(N)c(C)c(C)cc32)c1
inactive: Potency [1] | Potency [2] | Potency [3] | Potency [4]

O=c1ccc2c(-c3ccccc3S(=O)(=O)O)c3ccc(O)c(O)c3oc-2c1O
active: Potency [5] 366 nM | Potency [6] 597 nM | Potency [7] 541 nM | Potency [8] 1060 nM | Potency [9] 1070 nM | Potency [10] 136 nM | Potency [1] 7940 nM
inactive: Potency [2] | activation [3] -12% [at 17.1 µM, percent relative to cAMP agonist control] | activity change, negative = inhibition [11] -28.7% [at 30.8 µM] | activation [4] -15.5% [at 30.8 µM]

O=C1C=C(c2ccccc2)C(c2ccccc2)C1 (stereo unspecified)
inactive: Potency [1] | Potency [2] | Potency [3] | Potency [4]

Reference: PubChem BioAssay (NCATS)
